Source: the supplement of paper PMC6555819

Each sequence was assayed on PPARg DBDmut IVT, anti-PPARg (DBD mutation: PPARg1 K132A/R137A, NR concentration 270 nM) (assay: PBM binding z-score (relative to random genomic background probes); higher = stronger binding; sequences stand for … in GC…GCGATTGACAGCGTAGAATGAAGG).
Summary of the method: (§1)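 Probes were double-stranded and carried 34-nt variable regions with direct-repeat seeds, single-nucleotide variants, half-site ablations and random human genomic background sequences, printed on custom Agilent 4×180K protein-binding microarrays. Arrays were incubated 1 h with ligand-free nuclear receptor dimers in PBS pH 7.4, 2% milk, 0.02% Triton X-100, 1 mM DTT, 0.2 mg/mL BSA and 0.4 mg/ml salmon testes DNA. Antibodies against each partner (one per run) detected binding, and scanned fluorescence was regression-normalized. Binding z-scores use the random background probes as reference.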

Sequence	PBM binding z-score
ACTAGCAGGCAAAGGGTCACTCAAGATTAGTCCG	-1.05
TCTTGTAGAACAAAGGTTAAGAAAGCCGAAGCCT	0.832
TAACCTAGGTCATGGGCCAGTATACCACGCGAAC	0.97
CTACCAAGGTGAACAAGGTCGTTGCTTACTATTC	-0.195
TGTGCTAGGTCAGTTGGTCAGCTAACGAGCTGCC	0.199
TCTGGTTGGTCACGGAGGTCACACACGACGGGTA	1.67
AGTCAAAGTTCATCTAGGTGACGTAAGATATGCT	1.41
GCTCTTAGTTGAAAGGGCAACCGAATGATTCTCG	-0.335
CGTCCAAGGTCAGGGTCAGTGAAAGAGACTCGAA	-0.416
TCATATAGCTAAAGGTGAAAGTCGAACGATATGA	1.01
AGAATGAGGTTACCAAAGATCAGGTAAACGCTTG	0.666
GCTGCTAGGTCAACTGATGGTTAGCTAAAGCTCG	-0.602
TCGAGTAGGTTACTCGGGGCATTCAGCCAACATA	-0.378
AGAAGGAGGGCACGCTGAGTTGATAGCAGAGTAG	0.398
GCATATAGGTAATACATGGTGAAAGTCCGATTGT	0.833
GCTATTAGTTGAAAAGGCAACCGAATGATTCTCG	0.295
CAAACTAGGTCAAGGTCAACGTCGGTTTGTGCCA	2.23
GCTTGTAAATCAAGGTTAAGAAAGACTAAGCTAA	0.161

What follows are sequences tested on PPARg homodimer (NR concentration 180 nM) in the same assay as above.
Summary of the method: as §1

Sequence	PBM binding z-score
TCAGAGAGGTGAAGGTAACTCAGGTACGCAGTCG	0.67
GGTAGTTGGTCAGTAAAAGGTCACACACCGGTCG	4.48
GTACCAAGGTGAATAGTTCGTTGATGAGTAGGCG	0.906
TCTATTAGTTGAATAGGGCAACCGAAACAGCGGA	0.658
CAAACTAGGTCACAGAGCTCAAAGTCCGTGCGTA	1.74
ATCTCTTGGTAACAAGTTCAGTGAAAGAGAGGAC	0.303
TCAGACAGGTCAAGGTAACTCAGGTACGCAGTCG	1.88
TCGAGTAGGTTAGTCGGGGCGTTCAGCCAACATA	-0.66
TCTGCTAGGTCAGTTGGTCAGCTCACGAGCTGCC	-0.202
AGAACGAGGGCACGCTGAGTTGATTGCAGAGTAG	0.222
AGAACGAGGGCACGCTGAGTAGATAGCAGAGTAG	0.114
ATATGTAGGTTACATCCGGGTCATTCCGGCTATG	2.43
AGAACGCGGGCACGCTGAGTTGATAGCAGAGTAG	-0.455
TCTTGTAGATCAATAGAGGCTAAGAAAGTGCGCT	0.0391
CCTAGCAGGCCAATCTGGGTCACTGAAGGCTTGA	0.812
CCTTACGGGTCACGAGGTTACAGCACGACGAGCG	5.5
TCTTGTAGATCAGCAGGTGAAGAAAGCTGGCCAA	-1.42
ACTATTAGCTGACTTAGGGCAACCGATACGACGC	0.825
AGAACGAGGGCAATGAGTTGATCGCACGGGTGGC	-0.315
TTACCAAGGTGAAGGTCGTCGATCCCTCTGTAGA	0.887

Sequence	PBM binding z-score
CTCGAAAGGTCGGTTGAGGTGAATATACGGATAA	0.741
CGTCCAAGGTCAAGGCTAGGTCAGTGAAAGCATT	5.83
ACTAGCAGGCAAAGGGTCACTCAAGATTAGTCCG	2.82
TCTTGTAGAACAAAGGTTAAGAAAGCCGAAGCCT	0.868
TAACCTAGGTCATGGGCCAGTATACCACGCGAAC	2.68
CTACCAAGGTGAACAAGGTCGTTGCTTACTATTC	1.15
TGTGCTAGGTCAGTTGGTCAGCTAACGAGCTGCC	0.18
TCTGGTTGGTCACGGAGGTCACACACGACGGGTA	4.27
AGTCAAAGTTCATCTAGGTGACGTAAGATATGCT	3.65
GCTCTTAGTTGAAAGGGCAACCGAATGATTCTCG	0.85
CGTCCAAGGTCAGGGTCAGTGAAAGAGACTCGAA	2.66
TCATATAGCTAAAGGTGAAAGTCGAACGATATGA	0.548
AGAATGAGGTTACCAAAGATCAGGTAAACGCTTG	0.758
GCTGCTAGGTCAACTGATGGTTAGCTAAAGCTCG	1.62
TCGAGTAGGTTACTCGGGGCATTCAGCCAACATA	-0.112
AGAAGGAGGGCACGCTGAGTTGATAGCAGAGTAG	0.378
GCATATAGGTAATACATGGTGAAAGTCCGATTGT	0.511
GCTATTAGTTGAAAAGGCAACCGAATGATTCTCG	1.02
CAAACTAGGTCAAGGTCAACGTCGGTTTGTGCCA	4.73
GCTTGTAAATCAAGGTTAAGAAAGACTAAGCTAA	0.00597
